Source: PubChem
JMJD2A Tudor – blocks the human JMJD2A Tudor domain. AlphaScreen JMJD2A-Tudor / H3K4me3 peptide binding. Potency, µM (highest dose often 114 µM), for inactives: top-dose activity change, negative = inhibition, most hits filed as inhibitors. 4.4% of 390,000 active; further: potency means the concentration at half of the fitted maximal effect; on the % scale 0 is the no-effect control and ±100 the full control effect; nearly all actives have a fitted effect of over 50% in size
HP1b chromo inh – HP1-beta chromodomain-methylated histone interaction inhibition. P83916. AlphaScreen HP1-beta / biotin-H3K9me3 peptide binding. Potency, µM (titrated, usually from 114 µM), for the others: at the highest dose activity change, negative = inhibition, actives largely listed as inhibitors. 0.56% of 390,000 active. AID 540317; further: potency means the concentration at half of the fitted maximal effect; nearly all actives have a fitted effect of over 70% in size
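AlphaScreen: HP1-beta (50 nM) preformed 30 min with biotin-H3(1-18)K9me3 peptide (50 nM) in PBS pH 7.4, 0.01% Tween-20. Compound added for 30 min at RT, then streptavidin donor/nickel chelate acceptor beads (10 ug/mL) for 30 min.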
BAZ2B inh – BAZ2B (human) inhibition; Q9UIF8; AlphaScreen BAZ2B-H3K14Ac peptide displacement; Potency, µM (titrated, usually from 114 µM), inactives show at the highest dose activity change, negative = inhibition, actives largely listed as inhibitors; 4.4% of 360,000 active; AID 504333; further: potency means the concentration at half of the fitted maximal effect; on the % scale 0 is the no-effect control and ±100 the full control effect; nearly all actives have a fitted effect of over 60% in size
Target sequence (Q9UIF8 whole entry, looked up): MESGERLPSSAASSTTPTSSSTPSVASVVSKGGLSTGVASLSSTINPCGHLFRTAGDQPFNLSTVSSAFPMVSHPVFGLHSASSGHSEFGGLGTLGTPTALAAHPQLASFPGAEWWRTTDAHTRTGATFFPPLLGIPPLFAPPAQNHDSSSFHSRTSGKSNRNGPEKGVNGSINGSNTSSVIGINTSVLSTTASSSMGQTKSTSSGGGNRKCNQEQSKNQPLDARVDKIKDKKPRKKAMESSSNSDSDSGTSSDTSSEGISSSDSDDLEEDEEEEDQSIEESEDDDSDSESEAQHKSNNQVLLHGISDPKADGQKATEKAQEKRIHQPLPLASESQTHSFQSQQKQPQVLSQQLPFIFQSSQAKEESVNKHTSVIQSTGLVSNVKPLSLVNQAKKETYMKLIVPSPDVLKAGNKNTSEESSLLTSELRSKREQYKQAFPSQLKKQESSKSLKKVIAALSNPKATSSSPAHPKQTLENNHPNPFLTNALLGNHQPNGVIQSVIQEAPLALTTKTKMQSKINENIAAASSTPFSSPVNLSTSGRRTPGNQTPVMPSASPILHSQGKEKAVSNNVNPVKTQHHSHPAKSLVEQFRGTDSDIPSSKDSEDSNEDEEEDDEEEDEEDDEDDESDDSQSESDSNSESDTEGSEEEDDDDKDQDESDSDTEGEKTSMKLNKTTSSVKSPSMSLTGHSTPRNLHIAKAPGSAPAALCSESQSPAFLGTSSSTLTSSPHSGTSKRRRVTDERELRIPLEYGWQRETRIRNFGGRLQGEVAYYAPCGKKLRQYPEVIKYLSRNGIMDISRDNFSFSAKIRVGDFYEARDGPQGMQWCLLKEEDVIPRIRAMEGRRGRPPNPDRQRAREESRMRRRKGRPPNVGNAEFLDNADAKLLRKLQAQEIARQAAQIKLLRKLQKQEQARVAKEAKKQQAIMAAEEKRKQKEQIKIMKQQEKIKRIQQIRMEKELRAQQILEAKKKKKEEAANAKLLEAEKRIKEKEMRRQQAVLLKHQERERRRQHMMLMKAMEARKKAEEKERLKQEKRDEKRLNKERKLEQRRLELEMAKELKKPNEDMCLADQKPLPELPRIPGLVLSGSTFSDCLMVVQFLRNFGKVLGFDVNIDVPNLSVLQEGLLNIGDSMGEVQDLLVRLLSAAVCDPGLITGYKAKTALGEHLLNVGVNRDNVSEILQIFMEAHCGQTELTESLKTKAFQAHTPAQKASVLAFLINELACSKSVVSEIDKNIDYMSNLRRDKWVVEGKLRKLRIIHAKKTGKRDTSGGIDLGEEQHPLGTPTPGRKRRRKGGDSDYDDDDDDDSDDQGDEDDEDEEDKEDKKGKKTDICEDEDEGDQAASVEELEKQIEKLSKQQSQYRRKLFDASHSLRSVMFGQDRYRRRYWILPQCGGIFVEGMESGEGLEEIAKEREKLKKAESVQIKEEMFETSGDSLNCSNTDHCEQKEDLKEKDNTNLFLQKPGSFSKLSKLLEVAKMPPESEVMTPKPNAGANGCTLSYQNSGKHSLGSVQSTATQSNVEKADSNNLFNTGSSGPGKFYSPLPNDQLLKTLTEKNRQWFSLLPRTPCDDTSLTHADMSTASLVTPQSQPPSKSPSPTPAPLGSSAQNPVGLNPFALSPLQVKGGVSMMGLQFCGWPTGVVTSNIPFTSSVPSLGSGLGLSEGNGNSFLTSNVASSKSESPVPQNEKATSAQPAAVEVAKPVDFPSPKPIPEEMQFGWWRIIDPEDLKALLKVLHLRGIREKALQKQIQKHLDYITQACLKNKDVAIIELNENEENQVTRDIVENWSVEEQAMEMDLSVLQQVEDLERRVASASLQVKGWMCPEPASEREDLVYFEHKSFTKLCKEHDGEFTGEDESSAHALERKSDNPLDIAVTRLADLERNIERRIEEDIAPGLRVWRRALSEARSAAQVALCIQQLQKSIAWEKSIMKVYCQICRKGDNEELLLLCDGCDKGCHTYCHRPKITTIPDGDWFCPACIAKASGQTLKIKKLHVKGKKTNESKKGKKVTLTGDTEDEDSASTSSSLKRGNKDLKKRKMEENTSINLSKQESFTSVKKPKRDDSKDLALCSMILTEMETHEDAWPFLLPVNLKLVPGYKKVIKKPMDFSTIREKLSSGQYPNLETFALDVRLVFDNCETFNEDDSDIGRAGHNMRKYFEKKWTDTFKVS
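Compounds, titrated to a top concentration of 110 uM, were incubated 30 min at room temperature with preformed BAZ2B/acetyl-K14 H3 peptide complex (50 nM each). Proximity signal was measured by AlphaScreen after 20 min with beads.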
CtBP-E1A inh – CtBP/E1A binding inhibition; AlphaScreen GST-E1A/His-CtBP binding, 1536-well; active compounds read low; activity change, % (test concentration not listed); 0.49% of 340,000 active; AID 651724; in the data active means activity change below about -65%; inconclusive means mostly about -30% to -63%; further: on the % scale 0 is the no-effect control and ±100 the full control effect
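AlphaScreen with 125 nM GST-E1A and 125 nM His-CtBP (5X stocks) in Tris pH 8.0, 300 mM NaCl, BSA, Tween 20, TCEP. Compounds preincubated 2 h at 37 deg C, then glutathione donor/nickel acceptor beads added for 1 h at 37 deg C in dark.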
G9a inh – G9a (human) methyltransferase inhibition | Potency, µM (titrated, usually from 102 µM), without a hit: top-dose activity, negative = inhibition, usual class: inhibitors | AID 504332 | G9a H3K9 monomethylation, AlphaScreen, 2 h | Q96KQ7 | 8.8% of 350,000 active; further: potency means the concentration at half of the fitted maximal effect; on the % scale 0 is the no-effect control and ±100 the full control effect; nearly all actives have a fitted effect of over 75% in size
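Quantitative HTS format: methyltransferase activity on a biotin-tagged H3K9 peptide is measured by AlphaScreen, using a rabbit anti-monomethyl-H3K9 antibody with streptavidin donor and anti-IgG acceptor beads. Final levels are 20 nM enzyme, 500 nM peptide, 20 uM SAM; 2 h RT.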
Six1-Eya2 blk – inhibitors of human Six1/Eya2 interaction | Q15475+O00167 | AlphaScreen GST-Six1/His-Eya2 binding, biochemical; active compounds read low | activity change, % (no concentration beside the values) | 0.56% of 360,000 active | AID 651725; in the data active means activity change below about -65%; inconclusive means mostly about -30% to -63%; further: on the % scale 0 is the no-effect control and ±100 the full control effect
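Homogeneous AlphaScreen proximity assay pairing GST-Six1 with His-tagged Eya2 (added as 5X mix: 250 nM and 500 nM) in 50 mM Tris pH 8.0, 300 mM NaCl, 1 mM TCEP. Glutathione donor and nickel acceptor beads; 1 h, 37 °C, dark.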
Active calls of the source: *; ? = inconclusive; · = no result given; [ ] = dose if it differs, or a comment. A selection: hits, their analogues and other compounds. The true share with any hit is near 10%. Unless noted, the call rests on the fitted dose curve; in most records, active means well fitted inhibition curve with a large enough effect; inconclusive means small, poorly fitted or top-dose-only effect; inactive means no such curve, though single readings can be large or run the other way.

SMILES	JMJD2A Tudor	HP1b chromo inh	BAZ2B inh	CtBP-E1A inh	G9a inh	Six1-Eya2 blk
COc1ccc(/C=N/N(C)C2=NCCN2)c(OC)c1OC	-3%	25%	-3%	·	8%	8
O=C1c2ccccc2C(=O)N1Cc1nc2ccccc2c(=O)n1Cc1ccco1	-12%	9%	-3%	7	9%	3
C=C(C)COc1ccc2c(CC)cc(=O)oc2c1	20µM*	36%	71%	·	145%	12
Cc1nc(-c2ccccc2)c(-c2ccccc2)[nH]1	?	-15%	?	-16	6%[59 µM]	-10
COc1ccc(/C=C(/C#N)c2nc(-c3ccc(-c4ccccc4)cc3)cs2)cc1	-9%	37%	6%	·	6%[59 µM]	·
COc1cc2cc(-c3ccc(O)cc3O)nc(C)c2cc1OC	-11%	1%	?	-86*	2%[2.33 µM]	?
O=C(c1ccco1)N1CCN(Cc2cccnc2)CC1	3.5µM*	-45%	25µM*	9	3.5µM*	8
Cc1cc(C(=O)NNc2ccc(C(C)C)cc2)n(C(C)(C)C)n1	?	21%	?	-1	7.9µM*	-1
CCN(CC)c1ccc(NC(=O)C2CC3CCC2C3)cc1 (stereo not given)	79µM*	?	-68%	-15	6.3µM*	?
CSc1ncc(C(=O)NCc2ccc(F)cc2)c(-c2ccccc2)n1	-9%	12%	-1%	·	9%[59 µM]	·
COC(=O)C1=C(C(=O)OC)SC(=C2C(=S)C(C)(C)N(C(=O)CC(C)C)c3ccccc32)S1	11µM*	-77%	4µM*	?	7.9µM*	?
Cc1ccc(S(=O)(=O)NC(=O)Nc2ccc(N(C)C)cc2)cc1	22µM*	18µM*	14µM*	?	?	?
Nc1cc(S(=O)(=O)N2CCN(S(=O)(=O)c3ccc4c(c3)OCCO4)CC2)ccn1	-35%	·	·	·	·	·
COc1cc(F)c(S(=O)(=O)N2CCCN(S(=O)(=O)c3cccc(NC(C)=O)c3)CC2)c(F)c1	-31%	·	·	·	·	·
CCC(=O)N1c2ccccc2CC1C(=O)NCCc1ccccc1OC (stereo not given)	-16%	19%	-4%	·	2%[59 µM]	·
Cc1c(C)n(Cc2ccccc2)c2ccc(C(=O)N3CCN(c4ccc(F)cc4)CC3)cc12	?	-9%	-38%	·	?	·
COc1cc(CN2CCN(c3cccc(Cl)c3)CC2)cc(OC)c1OC	3.5µM*	?	50µM*	-14	13µM*	-12
CN(Cc1ccccc1)c1oc(COc2ccccc2F)nc1C#N	?	-23%	28µM*	-27	28µM*	?
Cc1cccc(NC(=O)c2ccccc2NC(=O)C2CCCCC2)c1C	-13%	0%	50µM*	-1	15%[0.501 µM]	0
CC(=O)N(/N=C/c1ccc(C)cc1)c1nc(CCl)cs1	-6%	22%	4%	6	18µM*	3
COc1c(Cl)cccc1NC(=O)c1c(NC(=O)Cc2ccccc2)sc2c1CCCC2	-10%	·	·	·	·	·
CCc1ccc(-n2nc3cc(C)c(NC(=O)c4ccccc4C)cc3n2)cc1	89µM*	8%	?	·	7.9µM*	·
COc1ccc2c(c1)N(C)/C(=C/c1cccc[n+]1C)S2	?	34%	?	-6	35µM*	-4
CC(C)(C)OC(=O)C[C@H]1C/C=C\C[C@H](CC(=O)NCCO)C(=O)N[C@@H](Cc2ccccc2)COC1=O	-7%	38%	·	5	·	12
C=C(C)CC1(NC(C)c2ccccc2)CCCCC1 (stereo not given)	9%	63%	6%	4	5%[59 µM]	21
